# Assay results: paper PMC7862700, “An all-to-all approach to the identification of sequence-specific readers for epigenetic DNA modifications on cytosine”
# Assays:
# Experiment in all cases: DAPPL (digital affinity profiling via proximity ligation, sequencing); 10 mM Tris-HCl pH 7.5, 50 mM NaCl, 1 mM DTT, 4% glycerol, room temperature, 30 min; GST-TFs on glutathione beads, 16-mer random dsDNA library, 0.1% formaldehyde crosslink after washing; high values mean tight binding
# Conditions in all cases: protein: recombinant; tags: N-terminal GST; dsDNA, one strand shown
# ETV1 = ETV1 (Homo sapiens, UniProt P50549 1-477)
# ETV1, sequence (P50549 whole entry, the tested form may be a part): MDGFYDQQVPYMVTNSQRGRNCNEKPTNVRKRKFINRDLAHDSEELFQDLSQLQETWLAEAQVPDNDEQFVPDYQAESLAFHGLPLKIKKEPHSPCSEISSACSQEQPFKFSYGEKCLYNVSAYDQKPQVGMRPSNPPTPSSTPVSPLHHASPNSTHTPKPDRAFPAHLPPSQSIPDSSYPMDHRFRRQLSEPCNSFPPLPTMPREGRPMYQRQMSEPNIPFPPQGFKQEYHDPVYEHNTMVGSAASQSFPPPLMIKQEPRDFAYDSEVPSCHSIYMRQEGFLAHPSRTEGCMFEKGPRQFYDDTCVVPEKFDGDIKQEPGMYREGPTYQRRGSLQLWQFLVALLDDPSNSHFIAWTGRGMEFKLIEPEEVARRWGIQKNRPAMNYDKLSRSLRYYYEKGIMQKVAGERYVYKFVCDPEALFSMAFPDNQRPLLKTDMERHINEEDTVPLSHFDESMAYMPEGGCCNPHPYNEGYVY
# Procedure, shortened: (§1)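 Beads coated with glutathione captured GST-fused human transcription factors that had been expressed in yeast, and the factors were then given DNA barcodes and pooled with a tag-only sample. The pools were incubated with 200 nmole of a random double-stranded 16-mer DNA library in Tris/NaCl/DTT/glycerol buffer for 30 min at room temperature, washed, crosslinked with 0.1% formaldehyde and proximity-ligated with BsaI/T4 ligase at 37 °C for 1 h. PCR amplification and Illumina NextSeq500 sequencing came last. Binding signal is each hexamer's read frequency for a factor divided by its frequency for the tag-only sample.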
# ERF = molecular target: T1, ERF (Homo sapiens, UniProt P50548 1-548)
# T1 sequence: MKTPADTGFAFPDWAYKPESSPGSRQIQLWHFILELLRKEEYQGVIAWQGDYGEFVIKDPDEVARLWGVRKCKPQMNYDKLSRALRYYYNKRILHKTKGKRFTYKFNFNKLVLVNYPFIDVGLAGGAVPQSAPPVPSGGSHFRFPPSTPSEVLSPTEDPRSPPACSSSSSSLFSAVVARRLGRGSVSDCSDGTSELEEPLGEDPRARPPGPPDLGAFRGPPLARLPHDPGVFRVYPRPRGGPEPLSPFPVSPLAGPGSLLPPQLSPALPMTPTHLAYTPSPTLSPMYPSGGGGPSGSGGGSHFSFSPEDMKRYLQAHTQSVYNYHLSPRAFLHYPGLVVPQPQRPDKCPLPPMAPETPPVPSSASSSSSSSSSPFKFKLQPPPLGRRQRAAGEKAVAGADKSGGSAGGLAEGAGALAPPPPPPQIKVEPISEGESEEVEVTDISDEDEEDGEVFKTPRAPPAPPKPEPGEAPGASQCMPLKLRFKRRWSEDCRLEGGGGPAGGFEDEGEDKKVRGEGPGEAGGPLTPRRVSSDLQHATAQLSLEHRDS
# Procedure, shortened: as §1
# ETV3L = molecular target: T2, ETV3L (Homo sapiens, UniProt Q6ZN32 1-361)
# T2 sequence: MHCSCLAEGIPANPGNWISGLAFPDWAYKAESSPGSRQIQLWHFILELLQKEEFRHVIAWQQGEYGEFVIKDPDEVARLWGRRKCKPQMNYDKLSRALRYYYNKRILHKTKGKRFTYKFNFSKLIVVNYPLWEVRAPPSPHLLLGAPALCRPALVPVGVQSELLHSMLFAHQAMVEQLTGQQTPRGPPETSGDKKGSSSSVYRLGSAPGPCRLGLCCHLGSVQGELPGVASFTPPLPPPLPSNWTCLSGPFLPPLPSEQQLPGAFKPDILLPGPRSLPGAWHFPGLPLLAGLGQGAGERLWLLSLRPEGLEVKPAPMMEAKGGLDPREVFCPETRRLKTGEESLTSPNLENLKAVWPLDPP
# Procedure, shortened: as §1
# ETS2 = molecular target: T3, ETS2 (Homo sapiens, UniProt P15036 1-469)
# T3 sequence: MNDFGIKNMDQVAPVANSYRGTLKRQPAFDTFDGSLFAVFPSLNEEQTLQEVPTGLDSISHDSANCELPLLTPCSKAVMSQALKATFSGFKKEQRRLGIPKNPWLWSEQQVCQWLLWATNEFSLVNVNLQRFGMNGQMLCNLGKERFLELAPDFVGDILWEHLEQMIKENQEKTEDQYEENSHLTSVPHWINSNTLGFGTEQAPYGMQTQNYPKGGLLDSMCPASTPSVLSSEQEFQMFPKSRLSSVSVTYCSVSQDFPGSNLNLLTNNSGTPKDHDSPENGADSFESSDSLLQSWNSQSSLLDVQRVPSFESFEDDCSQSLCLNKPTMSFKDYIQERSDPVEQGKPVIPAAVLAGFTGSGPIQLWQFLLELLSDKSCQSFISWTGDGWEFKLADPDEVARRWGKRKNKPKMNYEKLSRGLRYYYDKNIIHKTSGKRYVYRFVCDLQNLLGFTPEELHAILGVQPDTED
# Procedure, shortened: as §1
# SPDEF = molecular target: T4, SPDEF (Homo sapiens, UniProt O95238 1-335)
# T4 sequence: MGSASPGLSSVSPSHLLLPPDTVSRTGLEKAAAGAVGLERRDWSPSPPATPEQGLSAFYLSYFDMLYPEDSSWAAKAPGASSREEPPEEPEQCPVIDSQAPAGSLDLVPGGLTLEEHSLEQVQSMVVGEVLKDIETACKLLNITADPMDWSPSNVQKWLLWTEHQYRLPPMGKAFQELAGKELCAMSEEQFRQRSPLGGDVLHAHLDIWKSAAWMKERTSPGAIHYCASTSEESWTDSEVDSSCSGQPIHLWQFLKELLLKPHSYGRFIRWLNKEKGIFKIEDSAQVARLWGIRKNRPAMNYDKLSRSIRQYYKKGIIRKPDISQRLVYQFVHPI
# Procedure, shortened: as §1
# ETV7 = molecular target: T5, ETV7 (Homo sapiens, UniProt Q9Y603 1-341)
# T5 sequence: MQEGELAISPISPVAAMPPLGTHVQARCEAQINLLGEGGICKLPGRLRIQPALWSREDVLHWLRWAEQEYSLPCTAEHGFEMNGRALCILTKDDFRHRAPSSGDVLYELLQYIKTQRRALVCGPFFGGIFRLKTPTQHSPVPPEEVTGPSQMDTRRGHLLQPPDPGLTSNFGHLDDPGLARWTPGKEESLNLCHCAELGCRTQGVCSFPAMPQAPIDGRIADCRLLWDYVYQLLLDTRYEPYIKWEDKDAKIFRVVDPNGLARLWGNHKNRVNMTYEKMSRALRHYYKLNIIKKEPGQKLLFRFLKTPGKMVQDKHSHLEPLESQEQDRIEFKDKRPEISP
# Procedure, shortened: as §1
# ELF5 = molecular target: T6, ELF5 (Homo sapiens, UniProt Q9UKW6-2 1-255)
# T6 sequence: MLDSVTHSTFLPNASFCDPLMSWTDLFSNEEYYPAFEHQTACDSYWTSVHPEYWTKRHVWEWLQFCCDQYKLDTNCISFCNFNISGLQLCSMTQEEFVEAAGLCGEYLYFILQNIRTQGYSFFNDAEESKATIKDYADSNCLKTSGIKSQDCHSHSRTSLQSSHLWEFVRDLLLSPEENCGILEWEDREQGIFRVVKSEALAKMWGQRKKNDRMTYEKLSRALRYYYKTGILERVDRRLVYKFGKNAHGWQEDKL
# Procedure, shortened: as §1
# ETV3 = molecular target: T7, ETV3 (Homo sapiens, UniProt P41162-2 1-143)
# T7 sequence: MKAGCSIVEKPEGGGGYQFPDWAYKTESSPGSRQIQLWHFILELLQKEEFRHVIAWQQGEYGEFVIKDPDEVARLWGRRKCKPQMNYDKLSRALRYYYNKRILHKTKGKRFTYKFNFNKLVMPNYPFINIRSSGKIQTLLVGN
# Procedure, shortened: as §1
# ETV6 = ETV6 (Homo sapiens, UniProt P41212 1-452)
# ETV6, sequence (P41212 whole entry): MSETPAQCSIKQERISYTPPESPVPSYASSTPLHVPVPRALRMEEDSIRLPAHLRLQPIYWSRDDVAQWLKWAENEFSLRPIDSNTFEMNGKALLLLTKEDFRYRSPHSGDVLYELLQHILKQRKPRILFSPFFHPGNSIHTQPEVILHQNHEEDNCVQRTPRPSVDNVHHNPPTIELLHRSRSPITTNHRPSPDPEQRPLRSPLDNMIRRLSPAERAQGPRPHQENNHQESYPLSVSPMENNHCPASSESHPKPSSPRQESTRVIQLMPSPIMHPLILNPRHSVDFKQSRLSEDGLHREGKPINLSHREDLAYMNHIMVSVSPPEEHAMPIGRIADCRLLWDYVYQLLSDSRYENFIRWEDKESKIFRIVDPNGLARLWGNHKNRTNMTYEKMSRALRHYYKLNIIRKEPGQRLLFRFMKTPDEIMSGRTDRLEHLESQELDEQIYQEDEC
# Procedure, shortened: as §1
sequence,measurement,setting,value
TAAACA,binding signal,ETV1,"1.2 fold enrichment (6-mer frequency, TF over GST control)"
same,binding signal,ERF,"1.31 fold enrichment (6-mer frequency, TF over GST control)"
same,binding signal,ETV3L,"1.25 fold enrichment (6-mer frequency, TF over GST control)"
same,binding signal,ETS2,"1.27 fold enrichment (6-mer frequency, TF over GST control)"
same,binding signal,SPDEF,"1.27 fold enrichment (6-mer frequency, TF over GST control)"
same,binding signal,ETV7,"1.24 fold enrichment (6-mer frequency, TF over GST control)"
same,binding signal,ELF5,"1.22 fold enrichment (6-mer frequency, TF over GST control)"
same,binding signal,ETV3,"1.25 fold enrichment (6-mer frequency, TF over GST control)"
same,binding signal,ETV6,"1.25 fold enrichment (6-mer frequency, TF over GST control)"
